# Test results reported in PubChem BioAssay AID485313 (National Center for Advancing Translational Sciences (NCATS), 2010).
# Screen size: about 320,000 compounds; about 7,600 (2.4%) were called active. About 3% were inconclusive and are not listed. Calls come from the whole dose curve; as a rule, active = well fitted activation curve with a large enough effect; inconclusive = small, poorly fitted or top-dose-only effect; inactive = no such curve, though single readings can be large or run the other way. What follows is part of a selection rich in actives, with near analogues and random picks from the rest. A call without a number means that no potency is given here.
# Test: qHTS Assay for NPC1 Promoter Activators; note: nearly all actives have a fitted effect of over 60% in size;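 for activation: reporter is driven by a mutant NPC1 promoter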
# Conditions: Huh7 NPC1 promoter luciferase reporter, 24 h; series mostly up to 9.22 µM
# Procedure, shortened: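 Compounds in DMSO were transferred onto Huh7 NPC1-luciferase reporter cells pre-incubated 2 h; after 24 h at 37 °C, Amplite reagent was dispensed and luminescence recorded 10 min later.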
# Potency is the fitted concentration of half-maximal effect.
row,SMILES,Potency
1,NC(=O)CSc1nnc(NC(=O)c2ccc(Br)o2)s1,inactive
2,Cc1ccc(C)c(NC(=O)COC(=O)CSc2ccccc2)c1,inactive
3,O=C(COc1ccccc1Cl)N1N=C(c2cccs2)CC1c1ccco1 (stereo unspecified),inactive
4,CCNC(=O)c1cccc(NC(=O)C2CC(=O)N(CCc3ccccc3)C2)c1 (stereo unspecified),inactive
5,Cc1nc(-c2ccccc2)sc1C(=O)/C=C/N(C)C,2.82 µM (active)
6,CC(C)Cn1c(N)c(C(=O)COC(=O)C2CCCN2C(=O)c2cccs2)c(=O)n(C)c1=O (stereo unspecified),inactive
7,CNc1nc(SC)nc(N(C#N)CC(=O)OC)n1,inactive
8,CCc1ccccc1NC(=O)CSc1nnc(-c2ccncc2)o1,inactive
9,CCOc1ccc(NC(=O)N(CCC(C)C)C(C)c2ccco2)cc1 (stereo unspecified),inactive
10,CCOc1ccc(S(=O)(=O)NCCC(=O)NCC2CCCO2)cc1 (stereo unspecified),inactive
11,CCn1c(SCC(=O)Nc2ccc3c(c2)OCCO3)nnc1C(C)C,inactive
12,CCN(CC)CCCNC(=S)N(CCO)Cc1cc2cc3c(cc2[nH]c1=O)OCO3,inactive
13,CCC1CCC2(CC1)NC(=O)N(CC(=O)Nc1ccc(OC)cc1)C2=O (stereo unspecified),inactive
14,COc1cccc(C2=CC(=O)C[C@H](c3ccc(OC)c(OC)c3)C2)c1,inactive
15,COc1ccccc1-c1oc2ccccc2c1C#CCCCCO,inactive
16,CC(C)(C)OC(=O)NCCCCCNC(=O)c1[nH]cnc1C(=O)Nc1nccs1,inactive
17,N#Cc1ccc(C2N=C(c3ccccc3)NO2)cc1 (stereo unspecified),1.26 µM (active)
18,O=C(CNC(=O)c1ccccc1Br)NNC(=O)c1cccs1,inactive
19,COc1ccccc1-c1nnc(SCC(=O)N2CC(C)CC(C)C2)o1 (stereo unspecified),inactive
20,Cc1ccc(C)c(C(C)NC(=O)C2CCCO2)c1 (stereo unspecified),inactive
21,O=C1C=C(c2cccc(Cl)c2O)C[C@@H](c2ccc(F)cc2)C1,inactive
22,Cc1nc2cc(NC(=O)NCc3ccccc3)ccc2o1,inactive

row,SMILES,Potency
1,O=C(CCNC(=O)c1ccc(Cl)cc1)NC1CCCc2ccccc21 (stereo unspecified),inactive
2,O=c1c2cc(-c3ccccc3)sc2nc2n1N=C(c1cccs1)CS2,3.16 µM (active)
3,CC(=O)NC12CC3CC(C1)CC(C(=O)N1CCN(C(=O)c4ccco4)CC1)(C3)C2,inactive
4,O=C(Nc1ccccc1F)c1ccc(S(=O)(=O)N2CCCCCC2)cc1,inactive
5,Cc1cc(Cl)c2oc(C(=O)N(C)C(C)c3ccccn3)c(C)c2c1 (stereo unspecified),inactive
6,CSCCC(NC(=O)c1ccccc1)C(=O)N1CCN(Cc2ccc(Cl)cc2)CC1 (stereo unspecified),inactive
7,Cc1ccc(-c2nc3ccccc3[nH]2)cc1N,1.58 µM (active)
8,Cc1ccc(NC(=O)Nc2ccccc2)c(Br)c1,3.55 µM (active)
9,CN(CC(=O)NCc1ccc2c(c1)OCO2)CC(=O)Nc1ccc(F)c(F)c1F,inactive
10,CCOc1ccc(NC(=O)CN(C)C(=O)CSc2ccccc2)cc1OCC,inactive
11,CCCNC(=O)CCc1c(C)nc2c(c(C)nn2-c2ccc(C)cc2)c1C,inactive
12,O=C(NCCCNC(=O)c1ccccc1Cl)c1cnccn1,inactive
13,CCOc1ccc(C(C)NC(=O)CN2C(=O)NC3(CCCCC3)C2=O)cc1OCC (stereo unspecified),inactive
14,CC(C)CCNC(=O)c1ccc2c(Cl)c3c(nc2c1)CCC3,2 µM (active)
15,COc1ccc2nc(NC(=O)c3ccc(Br)s3)sc2c1,3.98 µM (active)
16,O=C(Nc1ccc(F)cc1)c1cc2c(s1)CCCC2,2.24 µM (active)
17,Fc1ccc2nc(N3CCCCC3)sc2c1,3.55 µM (active)
18,CC(=O)Nc1cccc(C(=O)OCC(=O)NCc2cc(C)c(O)c(C)c2)c1,inactive
19,CN1CCN(c2ccc(NC(=O)c3ccc4c(c3)[nH]c(=O)n4Cc3ccc(F)cc3)cc2)CC1,inactive
20,COc1ccccc1C(=O)NCCC(=O)NC1=NCCS1,inactive
21,COc1nc(-c2ccc(Cl)cc2)ccc1-c1noc(-c2cccs2)n1,inactive
22,N#Cc1ccc(C2=CC(=O)C[C@H](c3ccc(Cl)cc3)C2)cc1,inactive

row,SMILES,Potency
1,O=C(/C=C/c1cccc([N+](=O)[O-])c1)OCC(=O)N1CCOCC1,inactive
2,COc1cccc(NC(=O)c2ccc(Cn3cc([N+](=O)[O-])cn3)o2)c1,inactive
3,CN1C(=O)c2ccc(NC(=O)C3CCCCC3)cc2C1=O,inactive
4,O=C(c1ccc(F)cc1)n1c(=S)nc2ccccn21,0.355 µM (active)
5,CCOC(=O)c1ccc(NC(=O)C2CC(=O)N(c3ccc4c(c3)OCCO4)C2)cc1 (stereo unspecified),inactive
6,CC(C)c1ccc(NC(=O)Cn2ncc3ccccc32)cc1,0.891 µM (active)
7,C1=C(CCNc2ncnc3c2cnn3-c2ccccc2)CCCC1,1.78 µM (active)
8,CN(CC(=O)NCC(c1ccccc1)N1CCCC1)S(=O)(=O)c1ccc(Cl)cc1 (stereo unspecified),inactive
9,O=C(C1Cc2ccccc2CN1C(=O)c1ccco1)N1CCN(c2ccccc2)CC1 (stereo unspecified),inactive
10,C=C1CCC(N(O)c2cc(C)on2)C(=C)CCC2C1CC2(C)C (stereo unspecified),inactive
11,CCOc1ccc2oc(C(=O)N(CC)CC(=O)Nc3ccc(NC(C)=O)cc3)c(C)c2c1,inactive
12,Cn1c(-c2ccc(F)cc2)cc2onc(-c3ccccc3Cl)c2c1=O,1.58 µM (active)
13,Cc1nc2ccccc2cc1C(=O)N/N=C/c1ccc([N+](=O)[O-])cc1,inactive
14,O=C(Nc1ccc(Cl)cc1)c1ccsn1,3.16 µM (active)
15,O=C(Nc1cccc(NC(=O)c2cccc(F)c2)c1)c1ccccc1,inactive
16,Cc1cc(C)c2nc(NC(=O)C3CCCO3)sc2c1 (stereo unspecified),3.98 µM (active)
17,CCCC(=O)N=c1sc2cccc(F)c2n1C,inactive
18,COc1ccc2c(c1OC)C(=O)c1ccccc1C2=O,2.82 µM (active)
19,Cc1cccc(S(=O)(=O)CC(=O)Nc2nc(-c3ccccc3)cs2)c1,inactive
20,CCCCN(C(=O)C1CCC1)c1c(N)n(Cc2ccccc2)c(=O)[nH]c1=O,inactive
21,Cc1cc(C)nc(Nc2ncn[nH]2)n1,inactive
22,Cc1nn2c(=O)cc(COC(=O)c3ccc(NC(=O)C(C)(C)C)cc3)nc2s1,inactive

row,SMILES,Potency
1,CCN(C(=O)COC(=O)CCOc1cccc(C)c1)c1c(N)n(Cc2ccccc2)c(=O)[nH]c1=O,inactive
2,O=C(COC(=O)CNC(=O)C1CCCCC1)NCc1ccccc1,inactive
3,Cc1ccc(S(=O)(=O)N(C)C)cc1NC(=O)c1ccc(-n2cncn2)c([N+](=O)[O-])c1,inactive
4,Cc1cccc(C)c1OCCN1CCOCC1,inactive
5,O=C(CCc1ccccc1Cl)Nc1ccc(S(=O)(=O)Nc2nccs2)cc1,inactive
6,Cc1cc(=O)oc2cc(NC(=O)C(C)Oc3ccccc3)ccc12 (stereo unspecified),inactive
7,C=CCN(CC=C)C(=O)CN1C(=O)c2ccccc2C1=O,inactive
8,COc1ccc(-c2nnc(SCC(=O)c3cccs3)o2)c(OC)c1,2.24 µM (active)
9,O=S(=O)(NCCCCCCNS(=O)(=O)c1c(F)cccc1F)c1ccc2c(c1)OCCO2,inactive
10,COc1cc(C(C)=O)ccc1OC(C)C(=O)Nc1ccc(S(=O)(=O)N2CCCC2)cc1 (stereo unspecified),inactive
11,O=C(COc1ccccc1O)NC1CCCC1,inactive
12,CC(=O)c1ccc(S(=O)(=O)N2CCC(Oc3ccc(-n4cnnn4)cc3)CC2)cc1,inactive
13,CC1CCCCC12NC(=O)N(CC(=O)Nc1ccc(S(=O)(=O)Nc3ncccn3)cc1)C2=O (stereo unspecified),inactive
14,CCCc1cc(C(=O)Nc2ccc(C(=O)OC)cc2)cs1,inactive
15,Brc1ccc(-c2csc(N/N=C/c3cccnc3)n2)cc1,inactive
16,CCC(=O)Nc1ccc(C(=O)NNC(=O)c2ccc(Cl)cc2)cc1,inactive
17,COc1ccc(S(=O)(=O)N2CCOCC2)cc1NC(=O)Cc1coc2cc(C)ccc12,inactive
18,N#CCCN(C(=O)COC(=O)C1CCN(c2ccc(C(F)(F)F)cn2)CC1)c1ccc(F)cc1,inactive
19,Cc1cc(C(=O)OCC(=O)Nc2ccccc2Cl)c(C)o1,inactive
20,COc1cc(SC)ccc1C(=O)NCCOc1ccccc1Cl,3.16 µM (active)
21,O=C(N[C@@H](Cc1c[nH]c2ccccc12)C(=O)O)OCC1c2ccccc2-c2ccccc21,inactive
22,Cc1nc(-c2ccc([N+](=O)[O-])cc2)c(-c2ccccc2)o1,inactive

row,SMILES,Potency
1,CCc1nnc(NC(=O)c2cc(S(=O)(=O)N3CCCCC3)ccc2C)s1,inactive
2,O=C(NNc1ncnc2c1cnn2-c1ccccc1)c1ccco1,inactive
3,c1ccc(-n2nc3ccccc3n2)cc1,inactive
4,CCOc1ccc(NC(=O)CN(C)C(=O)Cn2c(=O)cnc3ccccc32)cc1OCC,inactive
5,COCCn1cnnc1SCC(=O)Nc1cccc(S(=O)(=O)N2CCCCC2)c1,inactive
6,COc1cccc(COc2ccc(N(C)S(=O)(=O)c3ccccc3)cc2)c1,inactive
7,COCCN(C(=O)CC1CCCCC1)c1c(N)n(CC(C)C)c(=O)[nH]c1=O,inactive
8,Cc1ccsc1C(=O)NC1CCCCC1C (stereo unspecified),inactive
9,Cc1cc(OCc2cc(C(=O)NCc3cc(C(C)C)no3)no2)cc(C)c1Cl,1.41 µM (active)
10,CN(C(=O)Cn1nnc(-c2ccc(F)cc2)n1)C1CCS(=O)(=O)C1 (stereo unspecified),inactive
11,COc1ccc2c(c1OC)C(=O)N(c1ncn[nH]1)C2,inactive
12,COc1ccc(C2/C(=C(/O)c3ccccc3)C(=O)C(=O)N2C)c(OC)c1 (stereo unspecified),inactive
13,Cc1csc(NC(=O)C2CCN(S(=O)(=O)c3ccccc3)CC2)n1,inactive
14,c1ccc2cc(CCCc3cc4ccccc4cn3)ncc2c1,inactive
15,COc1ccccc1N1CCN(/N=C/c2ccc(O)cc2O)CC1,2.82 µM (active)
16,Cn1c(=NC(=O)C2CC2)sc2cc(F)cc(F)c21,inactive
17,Cc1cccc(-c2nc(Nc3ccc(O)cc3)c3ccccc3n2)c1,inactive
18,Cn1c(-c2ccc(C(F)(F)F)cc2)cc2onc(-c3ccccc3)c2c1=O,0.398 µM (active)
